This is part of a sample that, as a whole, favours compounds with a hit. Of some 83,000 tested, about 20% had one in any assay.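 Method: cells in 96-well plates; compound added at one concentration; 48 h incubation; percent growth measured; values under 10 scored active.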 Unmarked numbers belong to inactive results. Active and inactive are the calls of the source.
system: CAKI-1 renal; assay: NCI-60 one-dose screen, 48 h (100 = growth as untreated, 0 = no growth, -100 = all killed); conditions: 10 µM unless noted
Method: Growth inhibition of the CAKI-1 human tumor cell line is measured as a screen for anti-cancer activity. Cells are grown in 96 well plates and exposed to the test compound for 48 hours. Compounds are tested at a single concentration, which is 10^-5 M for most compounds. The reported endpoint is percent growth (GI% or GIPRCNT), where numbers from 0 - 100% represent growth inhibition, and numbers from -100% - 0 represent cell death. For example, a value of 40 represents 60% growth inhibition. A value of 0 means no net growth occurred over the course of the experiment. A value of -40 indicates 40% of cells at the beginning of the experiment died by the end of the experiment. A value of -100 means all cells are dead at the end of the experiment.
NCI-60 Human Tumor Cell Lines Screen was performed using the standard one-dose NCI protocol, which is described in more detail at https://dtp.cancer.gov/discovery_development/nci-60/default.htm.
Compounds with GIPRCNT values below 10 were considered active. Activity score was based on GIPRCNT using the following formula: […]
Score is 0 for GIPRCNT values of 100 or above, 50 for GIPRCNT values of 0, and 100 for GIPRCNT values of -100.

With O=C1c2cccnc2C(=O)c2c1c(C(=O)OCCc1ccccn1)c1ccccn21 the growth was 8.74% (active).
With CCOC(=O)C#Cc1c(C(=O)OCC)nnn1[C@@H]1O[C@H](COC)[C@@H](OC)[C@H]1OC the growth was -91.2% (active).
In the case of Cc1ccc(OCCOCCOCCOCCOCCOc2ccc(C)n(O)c2=S)c(=S)n1O, the growth is reported as 7.97% (active).
CC1(C)N=C(N)N=C(N)N1c1cc(Cl)ccc1Cl was tested, and the growth was 9.84% (active).
With c1cc(OCCN2CCCC2)ccc1CNc1ccc2nc(CCC3CCCCC3)[nH]c2c1 the growth was 4.69% (active).
With CN(C)CCCn1c2c(c3cnccc3c1=O)C(=O)c1ccccc1-2 the growth was 1% (active).

Compared with O=CN1N=C(c2cccc(Nc3ccnc4cc(Cl)ccc34)c2)CC1c1ccc(Cl)cc1 (stereo not given), CS(=O)(=O)Nc1cc(-c2ccc3ncnc(Nc4ccc(F)c(Cl)c4)c3c2)ccc1Cl is lower in growth: 18.8% for the first, 18.1% for the second.

Going from O=C1/C(=C/c2ccccn2)SC(=S)N1N1CCOCC1 to O=C(Nc1nc(Cl)nc(Nc2ccc(N3CCOCC3=O)cc2)n1)c1ccc(Cl)s1, the growth rises from 92.6% to 99.8%.

Going from CC(=O)N1N=C(c2ccc(Nc3nc(Nc4ccc(F)cc4)nc(Nc4ccc(F)cc4)n3)cc2)CC1c1ccc(N(C)C)cc1 (stereo not given) to O=C(CSc1nnnn1-c1ccccc1)Nc1ccc(Oc2ccccc2)cc1, the growth rises from 59.3% to 107%.

Going from CCOC(=O)C1=C(CCl)N(C)C(=O)NC1c1ccc2c(c1)OCO2 (stereo not given) to O=C1O[C@@H](c2ccccc2Cl)[C@@H]2c3cc4c(cc3CCN12)OCO4, the growth rises from 36.7% to 105%.

First: COc1ccc(/C=N/Nc2c3ccccc3nc3ccccc23)cc1
Second: COc1cccc(CNc2c3ccccc3nc3ccccc23)c1OC
The growth of the first is higher: 88.2% for the first, 33.7% for the second.

Going from CCOC(=O)c1cnn(CC(C)O)c1NC(=O)NCc1ccccc1C(F)(F)F (stereo not given) to CCCOC(=O)Nc1nc2ccc(SCC)cc2s1, the growth falls from 86.4% to 79.8%.

First: COc1cc2c(cc1-c1c(C)noc1C)ncc1nc(CN3CCOCC3)n([C@H](C)COC(F)F)c12
Second: COc1cc2ncnc(Nc3ccc(S(=O)(=O)Nc4nccs4)cc3)c2cc1OCCCN1CCCC1
The growth of the first is lower: 35.1% for the first, 100% for the second.

Compared with CCCCNC(=O)c1ccc2c(c1)nc(-c1ccccc1)n2C1CCCCC1, Cc1nc([P+](c2ccccc2)(c2ccccc2)c2ccccc2)c(N2CCCCC2)o1 is lower in growth: 109% for the first, 78% for the second.

First: c1ccc(-c2nc3ccccc3[nH]2)c(OCCCCCOc2ccccc2-c2nc3ccccc3[nH]2)c1
Second: O=C(NCCNC(c1ccccc1)C(NCCNC(=O)c1ccccc1)c1ccccc1)c1ccccc1 (stereo not given)
The growth of the first is higher: 104% for the first, 61.6% for the second.

Going from O=C(c1ccc(Br)cc1)C(Br)C(c1ccc(Cl)cc1)C(c1ccccc1)[N+](=O)[O-] (stereo not given) to COc1ccc(Oc2ccc(/C=C/C(=O)c3cc4ccccc4oc3=O)cc2)cc1, the growth falls from 88.7% to 74.8%.

Going from O=C(/C=C/c1ccccc1)N(C1CCCCC1)C1CCCCC1 to CC1=C2[C@@H](CC1)[C@]1(C)O[C@@](C3CCNCC3)(C[C@H]1OC(=O)CO)[C@H]2OC(=O)/C=C/c1ccccc1, the growth falls from 66.8% to 49.1%.

Compared with COCCn1cc(-c2csc(-c3c[nH]c4ccccc34)n2)c2cccnc21, COC(=O)/C=C1/SC(=Nc2ccc(F)cc2)N(CCc2c[nH]c3ccc(O)cc23)C1=O is lower in growth: 56.2% for the first, 52.1% for the second.

First: COc1cc(C=C2C(=O)NC(=S)NC2=O)cc(CN2CCCC2)c1O
Second: COc1ccc(C/C(C)=C(\c2ccc(O)cc2)c2ccc(OCCN3CCCCC3)cc2)cc1
The growth of the first is lower: 90.5% for the first, 104% for the second.

First: Cc1ccc(S(=O)(=O)OC[C@]23CCC(C)(C)C[C@H]2C2=CC[C@@H]4[C@@]5(C)CCCNC(C)(C)[C@@H]5CC[C@@]4(C)[C@]2(C)CC3)cc1
Second: CC1=C2CC/C(C)=C/CC[C@]3(C)O[C@H]3CC/C(C)=C/[C@H]2OC1
The growth of the first is lower: 41.9% for the first, 87% for the second.

Compared with Clc1cccc(C2Cc3cnccc3-c3[nH]c4ccncc4c32)c1 (stereo not given), Cc1cc(Cl)nc(N2CCN(CCNc3ccnc4cc(Cl)ccc34)CC2)n1 is lower in growth: 50.8% for the first, 44.6% for the second.

Going from O=C(/C=C/C12c3ccccc3C(c3ccccc31)C1C(=O)NC(=O)C12)c1ccco1 (stereo not given) to COc1cc(/C=C2\C(=O)N(CCCOc3cc(O)c4c(=O)cc(-c5ccccc5)oc4c3)c3ccccc32)cc(OC)c1O, the growth rises from 48.1% to 85.2%.

Going from CC(C)Cc1nc(Nc2ccccc2)[nH]c(=O)c1C#N to COc1ccc(CN2C(=O)OC(C)(COC(C)=O)C2=O)cc1 (stereo not given), the growth rises from 50.9% to 94.8%.
